PubChem BioAssay (Tox21)
Records with an inconclusive call do not appear. Active and inactive are the calls of the source. Unless noted, the call rests on the fitted dose curve; in most records, active means well fitted curve in the direction sought with a large enough effect in the repeat runs; inconclusive means weak or mixed curves; inactive means no such curve, though single readings can be large; an effect the other way counts as inactive or inconclusive.

How the values were obtained:
[1] = qHTS assay to identify small molecule agonists of the estrogen receptor alpha (ER-alpha) signaling pathway in the presence of an antagonist - cell viability counter screen (AID 1259386);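 further: cells exposed to compounds for 22 h at 37 °C before the viability read; nearly all actives have a fitted effect of over 30% in size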; further: potency means the concentration at half of the fitted maximal effect
In short: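 Steps: 5-day stripped-FBS culture; seed and incubate 24hr; add ICI-182,780 (10.0nM final); pin 15-point compound titration; incubate 22hr at 37C; add CellTiter-Fluor at 21hr; read fluorescence.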

[2] = target: Progesterone receptor (Homo sapiens) (UniProt P06401); assay: qHTS assay to identify small molecule antagonists of the progesterone receptor (PR) signaling pathway (AID 1346795; active means well fitted inhibition curve with a large enough effect in the signal ratio in the repeat runs, not every such curve was filed as active; the % refers to the signal ratio; further: potency means the concentration at half of the fitted maximal effect)
Progesterone receptor (Homo sapiens), sequence (P06401 whole entry, looked up): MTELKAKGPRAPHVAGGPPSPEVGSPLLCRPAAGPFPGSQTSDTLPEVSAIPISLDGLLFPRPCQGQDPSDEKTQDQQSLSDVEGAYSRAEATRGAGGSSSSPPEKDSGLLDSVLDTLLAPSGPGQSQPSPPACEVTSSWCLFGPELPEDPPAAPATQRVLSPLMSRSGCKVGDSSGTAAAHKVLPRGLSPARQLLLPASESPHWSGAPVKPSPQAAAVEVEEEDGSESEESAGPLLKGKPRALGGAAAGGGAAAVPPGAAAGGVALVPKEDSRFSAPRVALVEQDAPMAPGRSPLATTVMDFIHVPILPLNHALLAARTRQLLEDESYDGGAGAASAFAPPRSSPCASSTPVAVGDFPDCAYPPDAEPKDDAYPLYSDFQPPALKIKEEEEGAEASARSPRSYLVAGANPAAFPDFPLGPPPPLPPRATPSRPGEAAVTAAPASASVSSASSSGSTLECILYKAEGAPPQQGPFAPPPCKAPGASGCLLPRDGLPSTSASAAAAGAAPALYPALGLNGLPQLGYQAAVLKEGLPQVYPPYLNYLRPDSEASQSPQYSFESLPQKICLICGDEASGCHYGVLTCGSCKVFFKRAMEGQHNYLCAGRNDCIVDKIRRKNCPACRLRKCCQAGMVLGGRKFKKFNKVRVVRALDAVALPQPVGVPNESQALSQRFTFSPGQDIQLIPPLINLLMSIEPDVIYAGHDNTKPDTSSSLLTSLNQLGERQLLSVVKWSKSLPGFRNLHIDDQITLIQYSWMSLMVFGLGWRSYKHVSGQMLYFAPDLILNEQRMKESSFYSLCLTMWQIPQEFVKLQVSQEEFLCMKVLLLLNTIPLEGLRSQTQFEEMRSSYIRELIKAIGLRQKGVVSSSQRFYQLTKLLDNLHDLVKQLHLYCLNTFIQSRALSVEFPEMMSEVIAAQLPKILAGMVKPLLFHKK
In short: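 Antagonist mode with agonist R5020 at 1 nM final and 16 hr incubation at 37C. Reporter was beta-lactamase driven by UAS in HEK293T (PR-UAS-bla), 2% charcoal-stripped serum; signal from LiveBLAzer FRET substrate, 2 hr at room temperature.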

[3] = qHTS assay to identify small molecule antagonists of the TGF-beta/Smad signaling pathway - cell viability counter screen (AID 1346824); further: nearly all actives have a fitted effect of over 50% in size; further: potency means the concentration at half of the fitted maximal effect
In short: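 Cytotoxicity counter-screen run in the same wells as the beta-lactamase Smad reporter read: CellTiter-Glo luminescence after 30 min at room temperature. HEK 293T SBE-bla cells had 5 hr compound exposure at 37 C with TGF-beta1 (0.25 ng/mL stock).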

[4] = target: Thyrotropin-releasing hormone receptor (Homo sapiens) (UniProt P34981); assay: qHTS assay to identify small molecule antagonists of the thyrotropin-releasing hormone receptor (TRHR) signaling pathway (AID 1346877; active means well fitted inhibition curve with a large enough effect in the repeat runs, not every such curve was filed as active; further: series mostly up to about 51 µM)
Thyrotropin-releasing hormone receptor (Homo sapiens), sequence (P34981 whole entry, looked up): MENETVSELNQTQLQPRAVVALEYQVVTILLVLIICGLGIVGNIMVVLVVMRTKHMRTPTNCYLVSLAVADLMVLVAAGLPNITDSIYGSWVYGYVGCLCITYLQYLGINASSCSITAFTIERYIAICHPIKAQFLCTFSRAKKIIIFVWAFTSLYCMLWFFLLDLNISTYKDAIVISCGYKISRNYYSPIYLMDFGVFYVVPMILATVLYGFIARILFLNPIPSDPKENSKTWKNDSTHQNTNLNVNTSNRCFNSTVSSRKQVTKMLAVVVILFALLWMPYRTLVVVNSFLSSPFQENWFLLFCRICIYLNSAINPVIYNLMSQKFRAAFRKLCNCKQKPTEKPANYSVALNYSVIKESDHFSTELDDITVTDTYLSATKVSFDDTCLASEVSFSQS
In short: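 Human TRHR in HEK293 cells; inhibition of the intracellular calcium rise triggered by 1 nM TRH was followed by fluorescence over 3 min. Compounds were run at 15 concentrations, three replicates each.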

[5] = target: Thyrotropin-releasing hormone receptor (Homo sapiens) (UniProt P34981); assay: qHTS assay to identify small molecule agonists of the thyrotropin-releasing hormone receptor (TRHR) signaling pathway (AID 1346891; calls by dose curve; further: series mostly up to about 58 µM)
In short: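 Agonist-mode intracellular calcium readout: kinetic fluorescence over 3 min at 1 s intervals after compound addition to TRHR-HEK293 cells (18 h seeded, 2 h dye-loaded at 37 C). Fifteen concentrations, triplicates.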

[6] = Human pregnane X receptor (PXR) small molecule agonists, qHTS cell viability counter screen (AID 1346977); further: nearly all actives have a fitted effect of over 50% in size; further: potency means the concentration at half of the fitted maximal effect
In short: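 Same-well viability read: CellTiter-Fluor added after 23 hr compound exposure, fluorescence measured 1 hr later. Cells were PXR-Luc HepG2 seeded at 2,000/well in 5% charcoal-stripped FBS medium, rested 5 hr before dosing at 37 C.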

[7] = Caspase-3/7 induction in HepG2 cells by small molecules, qHTS assay (AID 1346978); further: nearly all actives have a fitted effect of over 15% in size
In short: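 Caspase-3/7 induction was measured by Caspase-Glo 3/7 luminescence (30 min, room temperature) after a 17 hr compound exposure of wild-type HepG2 cells seeded at 2,000 per well and pre-incubated 5 hr.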

[8] = Caspase-3/7 induction in CHO-K1 cells by small molecules, qHTS cell viability counter screen (AID 1346979); further: nearly all actives have a fitted effect of over 35% in size; further: potency means the concentration at half of the fitted maximal effect
In short: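 Cytotoxicity counter screen: CellTiter-Fluor added to compound-treated wild-type CHO-K1 cells at 16 h (37C, 5% CO2), fluorescence measured 1 h later; same wells as caspase-3/7 measurement.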

[9] = target: Nuclear receptor subfamily 1 group I member 2 (Homo sapiens) (UniProt O75469); assay: Human pregnane X receptor (PXR) small molecule agonists, qHTS assay (AID 1346982); further: nearly all actives have a fitted effect of over 35% in size; further: potency means the concentration at half of the fitted maximal effect
Nuclear receptor subfamily 1 group I member 2 (Homo sapiens), sequence (O75469 whole entry, looked up): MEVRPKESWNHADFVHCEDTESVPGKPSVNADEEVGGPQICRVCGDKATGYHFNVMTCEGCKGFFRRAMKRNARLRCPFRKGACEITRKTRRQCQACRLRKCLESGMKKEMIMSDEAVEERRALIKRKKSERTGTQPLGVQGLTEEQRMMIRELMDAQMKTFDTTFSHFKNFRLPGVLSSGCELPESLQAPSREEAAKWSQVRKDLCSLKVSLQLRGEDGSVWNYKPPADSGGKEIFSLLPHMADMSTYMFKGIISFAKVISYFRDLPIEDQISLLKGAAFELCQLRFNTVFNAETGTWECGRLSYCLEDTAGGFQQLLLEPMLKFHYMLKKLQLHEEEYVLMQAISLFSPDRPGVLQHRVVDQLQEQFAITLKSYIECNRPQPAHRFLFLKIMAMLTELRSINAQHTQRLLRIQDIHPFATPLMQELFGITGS
In short: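 After plating in 5% charcoal-stripped FBS and a 5 hr rest, PXR-Luc HepG2 cells received compounds in DMSO. Following 24 hr at 37 C, ONE-Glo was added and light output read.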

[10] = qHTS assay to identify small molecule antagonists of the progesterone receptor (PR) signaling pathway - cell viability counter screen (AID 1346798); further: series mostly up to about 92 µM; nearly all actives have a fitted effect of over 50% in size
In short: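 Cytotoxicity read as CellTiter-Glo luminescence (30 min, room temperature) in the same wells as the beta-lactamase readout. HEK293T PR-UAS-bla cells in charcoal-stripped 2% FBS received compound and R5020, then 16 h at 37C, 5% CO2.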

[11] = qHTS assay to identify small molecule agonists of the progesterone receptor (PR) signaling pathway - cell viability counter screen (AID 1346799; calls by dose curve; further: nearly all actives have a fitted effect of over 45% in size; further: potency means the concentration at half of the fitted maximal effect)
In short: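 Cytotoxicity measured by CellTiter-Glo luminescence (30 min, RT) in the same wells as the PR beta-lactamase agonist read. Those HEK293T cells had 16 h compound treatment at 37 C in 2% charcoal-stripped FBS medium.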

[12] = qHTS assay to identify small molecule agonists of the TGF-beta/Smad signaling pathway - cell viability counter screen (AID 1346829); further: top concentration of the series differs between compounds; nearly all actives have a fitted effect of over 45% in size
In short: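 After overnight seating at 37 C and 5% CO2, reporter cells got compounds for 5 hr and FRET substrate for 2 hr; cell viability then came from CellTiter-Glo luminescence.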

[13] = qHTS assay to identify small molecule agonists of the TGF-beta/Smad signaling pathway (AID 1346859; active means well fitted activation curve with a large enough effect in the signal ratio in the repeat runs, not every such curve was filed as active; the % refers to the signal ratio; further: series mostly up to about 77 µM)
In short: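 Fluorescence (ex 405 nm; em 460 and 530 nm) was read 2 h after LiveBLAzer FRET substrate at RT. The preceding compound treatment of overnight-plated SBE-bla HEK293T cells lasted 5 h at 37 C.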

[14] = Caspase-3/7 induction in CHO-K1 cells by small molecules, qHTS assay (AID 1346980); further: nearly all actives have a fitted effect of over 15% in size
In short: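 Luminescent Caspase-Glo 3/7 read (30min, room temperature) quantified apoptosis induction. Cells were wild-type CHO-K1, treated with compound for 17hr at 37 C and 5% CO2.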

[15] = Caspase-3/7 induction in HepG2 cells by small molecules, qHTS cell viability counter screen (AID 1346981); further: nearly all actives have a fitted effect of over 30% in size; further: potency means the concentration at half of the fitted maximal effect
In short: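 The parent HepG2 line is plated at 2,000 cells per well and rested 5 hr before compound pinning from DMSO stocks. Following a 16-hr treatment at 37 C, a fluorogenic live-cell substrate (CellTiter-Fluor) reports viability after 1 hr.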

[16] = target: Acetylcholinesterase (Homo sapiens) (UniProt P22303); assay: Acetylcholinesterase (AChE) small molecule antagonists: colormetric cell-based qHTS assay (AID 1347395; calls by dose curve; further: nearly all actives have a fitted effect of over 30% in size; further: potency means the concentration at half of the fitted maximal effect)
Acetylcholinesterase (Homo sapiens), sequence (P22303 whole entry, looked up): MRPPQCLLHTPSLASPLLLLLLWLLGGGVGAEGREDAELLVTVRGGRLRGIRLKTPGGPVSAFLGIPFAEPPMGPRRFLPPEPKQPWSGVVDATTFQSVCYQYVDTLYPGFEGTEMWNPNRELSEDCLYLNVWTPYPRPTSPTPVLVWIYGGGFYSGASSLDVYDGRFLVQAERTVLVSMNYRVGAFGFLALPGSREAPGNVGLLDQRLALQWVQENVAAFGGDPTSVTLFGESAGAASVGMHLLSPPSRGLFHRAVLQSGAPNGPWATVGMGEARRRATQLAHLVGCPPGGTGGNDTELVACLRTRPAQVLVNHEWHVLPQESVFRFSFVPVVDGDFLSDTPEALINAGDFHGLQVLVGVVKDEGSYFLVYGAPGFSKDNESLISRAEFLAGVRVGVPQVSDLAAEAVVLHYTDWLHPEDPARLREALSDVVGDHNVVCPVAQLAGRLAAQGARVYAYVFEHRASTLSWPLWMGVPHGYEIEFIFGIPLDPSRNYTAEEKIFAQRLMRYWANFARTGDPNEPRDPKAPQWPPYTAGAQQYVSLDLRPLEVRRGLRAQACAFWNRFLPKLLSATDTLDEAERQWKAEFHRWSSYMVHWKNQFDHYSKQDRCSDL
In short: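 Colorimetric readout: DTNB quantifies thiocholine from acetylthiocholine hydrolysed by endogenous AChE of SH-SY5Y cells (2,000/well, plated overnight). Compound pretreatment 30 min, substrate incubation 90 min, both 37 C.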

[17] = target: Progesterone receptor (Homo sapiens) (UniProt P06401); assay: qHTS assay to identify small molecule agonists of the progesterone receptor (PR) signaling pathway (AID 1346784; calls by dose curve; further: nearly all actives have a fitted effect of over 30% in size)
In short: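 Agonist qHTS: compounds pinned onto 3,000 PR-UAS-bla HEK 293T cells per well in charcoal-stripped serum medium, 16hr at 37C, then beta-lactamase activity measured by LiveBLAzer FRET fluorescence after 2 hours at room temperature.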

[18] = target: Nuclear receptor subfamily 1 group I member 2 (Rattus norvegicus) (UniProt Q9R1A7); assay: Rat pregnane X receptor (rPXR) activation by small molecules, qHTS assay (AID 1346983); settings: rPXR luciferase reporter cells, One-Glo luminescence, 24 h; max activation: hits give high values; further: nearly all actives have a fitted effect of over 20% in size
Nuclear receptor subfamily 1 group I member 2 (Rattus norvegicus), sequence (Q9R1A7 whole entry, looked up): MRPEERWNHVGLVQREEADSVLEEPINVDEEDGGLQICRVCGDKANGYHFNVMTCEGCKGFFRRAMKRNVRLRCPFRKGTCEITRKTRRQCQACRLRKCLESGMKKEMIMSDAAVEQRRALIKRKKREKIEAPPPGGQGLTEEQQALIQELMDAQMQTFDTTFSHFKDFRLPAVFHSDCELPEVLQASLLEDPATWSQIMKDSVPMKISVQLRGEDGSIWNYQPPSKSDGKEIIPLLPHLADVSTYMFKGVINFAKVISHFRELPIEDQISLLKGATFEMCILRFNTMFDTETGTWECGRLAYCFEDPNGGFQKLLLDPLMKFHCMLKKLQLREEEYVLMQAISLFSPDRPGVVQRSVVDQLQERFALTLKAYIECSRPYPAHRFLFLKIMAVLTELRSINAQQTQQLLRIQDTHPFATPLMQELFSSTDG
In short: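 Luminescent readout (One-Glo luciferase, 30 min room temperature) followed 24 hr compound treatment at 37 C of rPXR cells plated 2,000 per well and preincubated 5hr; qHTS format with compounds delivered in DMSO.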

[19] = target: Nuclear receptor subfamily 1 group I member 2 (Homo sapiens) (UniProt O75469); assay: CYP3A4 induction through human pregnane X receptor (PXR) by small molecules, qHTS assay (AID 1346984); further: nearly all actives have a fitted effect of over 40% in size
In short: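 Human PXR activation is tracked via CYP3A4 promoter-luciferase in DPX-2 (HepG2) cells. Compounds treat cells for 24hr at 37C, and luminescence is read after One-Glo.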

[20] = target: Nuclear receptor subfamily 1 group I member 2 (Homo sapiens) (UniProt O75469); assay: Human pregnane X receptor (PXR) activation by small molecules, qHTS assay (AID 1346985); further: nearly all actives have a fitted effect of over 40% in size; further: potency means the concentration at half of the fitted maximal effect
In short: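 DPX-2 cells (HepG2 co-transfected with a PXR response element and a CYP3A4-promoter luciferase construct) were seeded at 2,000 per well, rested 5 hr at 37C, then exposed to DMSO-dissolved compounds for 24 hr. Activation was read as luciferase luminescence.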
On the % scale 0 is the no-effect control and ±100 the full control effect.

C=CCC1=C(C)[C@@H](OC(=O)[C@@H]2[C@@H](C=C(C)C)C2(C)C)CC1=O
inactive: outcome [4] | outcome [5] | Potency [7]
active: Potency [1] 48.6 µM | Potency [2] 27.3 µM | Potency [3] 49 µM | Potency [6] 61.1 µM | Potency [8] 43.3 µM | Potency [9] 9.69 µM

O=[N+]([O-])c1ccc2c3c(cccc13)CC2
active: Potency [2] 24.3 µM | Potency [9] 54.5 µM
inactive: Potency [1] | Potency [10] | Potency [11] | Potency [3] | outcome [12] | outcome [13] | outcome [4] | outcome [5] | Potency [6] | Potency [8] | Potency [14] | Potency [15] | Potency [16]

CCOC(=O)C1(c2ccccc2)CCN(CCc2ccc(N)cc2)CC1
inactive: Potency [17] | Potency [2] | Potency [10] | Potency [11] | Potency [3] | outcome [12] | outcome [13] | Potency [7] | Potency [8] | Potency [14] | Potency [15] | Potency [16]
active: Potency [9] 3.76 µM

O=C1OC(CCN2CCCCC2)OC1(c1ccccc1)c1ccccc1 (stereo not given)
inactive: Potency [1] | Potency [10] | Potency [3] | outcome [12] | outcome [13] | outcome [4] | outcome [5] | Potency [6] | Potency [7] | Potency [14] | Potency [15] | Potency [9] | Potency [16]

C1CCC(C2CCCCC2)CC1
inactive: Potency [1] | Potency [17] | outcome [12] | outcome [13] | outcome [4] | outcome [5] | Potency [6] | Potency [7] | Potency [8] | Potency [14] | Potency [15] | Potency [9] | Potency [16]
active: Potency [11] 8.63 µM

C[C@H]1CCC[C@H](O)CCCCCc2cc(O)cc(O)c2C(=O)O1
active: Potency [8] 61.6 µM | Potency [15] 54.9 µM | Potency [9] 7.75 µM | Potency [20] 12.6 µM
inactive: Potency [17] | Potency [3] | outcome [12] | outcome [13] | outcome [4] | outcome [5] | Potency [7] | Potency [14] | max activation [18] -2.62% | Potency [19] | Potency [16]

[O]=[Cd]
inactive: Potency [17] | Potency [2] | Potency [10] | Potency [11] | Potency [3] | outcome [12] | outcome [13] | outcome [4] | outcome [5] | Potency [6] | Potency [7] | Potency [8] | Potency [14] | Potency [15] | Potency [9] | max activation [18] 0.414% | Potency [19] | Potency [20] | Potency [16]

CCOP(=S)(OCC)Oc1cc(-c2ccccc2)on1
active: Potency [9] 24.3 µM | Potency [16] 63.3 µM
inactive: Potency [1] | Potency [17] | outcome [12] | outcome [13] | outcome [4] | outcome [5] | Potency [6] | Potency [7] | Potency [8] | Potency [14] | Potency [15]

Nc1cc(Cl)ccc1O
active: Potency [8] 29.6 µM
inactive: Potency [17] | Potency [10] | Potency [11] | Potency [3] | outcome [12] | outcome [13] | outcome [4] | outcome [5] | Potency [6] | Potency [7] | Potency [14] | Potency [16]

COc1cc2c(cc1OC)[C@@]13CCN4CC5=CCO[C@H]6CC(=O)N2[C@H]1[C@H]6[C@H]5C[C@H]43
active: Potency [9] 21.7 µM
inactive: Potency [17] | Potency [2] | Potency [10] | Potency [11] | outcome [12] | outcome [13] | outcome [4] | outcome [5] | Potency [6] | Potency [7] | Potency [8] | Potency [14] | Potency [15] | max activation [18] -4.15% | Potency [19] | Potency [16]

ClCCCN1CCN(c2cccc(Cl)c2)CC1
active: Potency [11] 1.19 µM
inactive: Potency [1] | Potency [10] | Potency [3] | outcome [12] | outcome [13] | outcome [4] | outcome [5] | Potency [7] | Potency [8] | Potency [14] | Potency [15] | Potency [9]

CC1(C)COP(Oc2ccccc2)OC1
inactive: Potency [1] | Potency [10] | Potency [11] | Potency [3] | outcome [12] | outcome [13] | outcome [4] | outcome [5] | Potency [7] | Potency [8] | Potency [14] | Potency [15] | Potency [9] | Potency [16]

CC(CCc1ccccc1)NC(C)C(O)c1ccc(O)cc1 (stereo not given)
inactive: Potency [1] | Potency [17] | Potency [11] | Potency [3] | outcome [12] | outcome [13] | Potency [7] | Potency [8] | Potency [14] | Potency [15] | Potency [9] | Potency [16]

COc1ccc2c(c1OC)CN1CCc3cc4c(cc3C1C2)OCO4 (stereo not given)
active: Potency [16] 8.71 µM
inactive: Potency [17] | Potency [10] | Potency [11] | Potency [3] | outcome [12] | outcome [13] | outcome [4] | outcome [5] | Potency [6] | Potency [7] | Potency [14] | Potency [15] | Potency [9] | max activation [18] 0.596% | Potency [19] | Potency [20]

Cc1ncc2n1-c1ccc(Cl)cc1C(c1ccccc1F)=NC2
inactive: Potency [1] | Potency [17] | outcome [12] | outcome [13] | outcome [5] | Potency [6] | Potency [7] | Potency [8] | Potency [14] | Potency [15] | max activation [18] 11.3% | Potency [19] | Potency [16]
active: Potency [9] 33.5 µM

CCC(C)(C)c1cc(-n2nc3ccccc3n2)c(O)c(C(C)(C)CC)c1
inactive: Potency [1] | Potency [10] | Potency [3] | outcome [12] | outcome [13] | Potency [6] | Potency [7] | Potency [8] | Potency [14] | Potency [15] | Potency [16]
active: Potency [9] 69.6 µM

CC(C)(C)C(=O)C(Oc1ccc(Cl)cc1)n1cncn1 (stereo not given)
active: Potency [9] 27.3 µM
inactive: Potency [17] | Potency [3] | outcome [12] | outcome [13] | outcome [4] | outcome [5] | Potency [6] | Potency [7] | Potency [8] | Potency [14] | Potency [15]
